Bioassay records: PubChem BioAssay, National Center for Advancing Translational Sciences (NCATS)
The list is not random: actives were taken first. Their share in the collection is about 12%.
JMJD2A Tudor: JMJD2A Tudor domain (human) inhibition; hit rate 4.4% among 390,000; O75164; Potency, µM (titrated, usually from 114 µM), actives largely listed as inhibitors; AlphaScreen JMJD2A-Tudor / H3K4me3 peptide binding; further: nearly all actives have a fitted effect of over 50% in size
PLK1 PBD block: blocks phosphopeptide binding to human PLK1 polo-box domain. P53350. Plk1 PBD binding of FITC phosphopeptide, fluorescence polarization. Potency, µM, actives largely listed as inhibitors. AID 720504. hit rate 2.8% among 360,000; further: series mostly up to about 57 µM; nearly all actives have a fitted effect of over 65% in size
HP1b binding inh: blocks HP1-beta chromodomain binding to methylated histone tails; P83916; AlphaScreen HP1-beta / biotin-H3K9me3 peptide binding; Potency, µM (doses to about 114 µM), usual class: inhibitors; hit rate 0.56% among 390,000; AID 540317; further: nearly all actives have a fitted effect of over 70% in size
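Compound inhibition of the preformed complex between 50 nM HP1-beta and 50 nM biotinylated H3K9me3 peptide was read by AlphaScreen. Buffer was PBS pH 7.4 with 0.01% Tween-20. Incubations ran 30 min at room temperature, with 10 ug/mL donor/acceptor beads.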
G9a inh: G9a (human) methyltransferase inhibition; Q96KQ7; Potency, µM (series often up to 102 µM), most hits filed as inhibitors; hit rate 8.8% among 350,000; G9a H3K9 monomethylation, AlphaScreen, 2 h; further: nearly all actives have a fitted effect of over 75% in size
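G9a (20 nM) was preincubated 15 min with compound, then reacted 2 h at room temperature with 500 nM biotin-H3K9 peptide and 20 µM SAM. Monomethyl-H3K9 detected by AlphaScreen using anti-H3K9me1 antibody.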
BAZ2B block: inhibitors of human BAZ2B bromodomain | Q9UIF8 | Potency, µM (top dose mostly 114 µM), actives largely listed as inhibitors | hit rate 4.4% among 360,000 | AlphaScreen BAZ2B-H3K14Ac peptide displacement; further: nearly all actives have a fitted effect of over 60% in size
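Multi-concentration screen (max 110 uM) measuring displacement of acetylated histone H3 peptide from BAZ2B by AlphaScreen, using 50 nM protein, 50 nM peptide and 10 ug/mL streptavidin donor plus Ni-chelate acceptor beads.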
Sfp inh: Sfp phosphopantetheinyl transferase inhibition. Potency, µM, actives largely listed as inhibitors. Q9F4F7. hit rate 3.5% among 310,000. AID 1490. Biochemical Sfp PPTase activity, qHTS;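 further: the enzyme is Sfp with the accession as filed and its product quenches rhodamine fluorescence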
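Step 1, compound plus 15 nM Sfp-PPTase, 15 min, room temperature. Step 2, add rhodamine-CoA (5 uM) and BHQ-2-YbbR (12.5 uM). Step 3, read 525/598 nm fluorescence at 0 and 30 min.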
Of the large screens only hits and unclear results are named; the others gave an inactive call. The call rests on the fitted dose curve; in most records, active means well fitted curve in the direction sought with a large enough effect; inconclusive means small, poorly fitted or top-dose-only effect, or another doubt; inactive means no such curve, though single readings can be large; an effect the other way counts as inactive or inconclusive.

c1ccc(OCCCCn2cnc3ccccc32)cc1	none
O=C(N/N=C/c1ccc2c(c1)OCO2)c1ccccn1	Sfp inh 79.4µM
CCCCCCCCCn1ccc(=N)cc1	none
COc1ccc(O[C@H]2C=C[C@@H](c3ccccc3)O[C@H]2COC(=O)CC/C(C)=N\O[C@@H](C)c2cn([C@H]3COC[C@H]3O)nn2)cc1	none (no result: JMJD2A Tudor, PLK1 PBD block, HP1b binding inh, G9a inh, BAZ2B block)
CCCSCCCNC(=O)Cn1c(-c2cccs2)cc2ccccc21	none (no result: PLK1 PBD block, Sfp inh)
CCSc1nnc2c(n1)OC(c1ccc(C)cc1)N(C(C)=O)c1ccccc1-2 (stereo not given)	G9a inh inconclusive (no result: PLK1 PBD block, Sfp inh)
COc1ccc(C)cc1NC(=O)C1CCCN1S(=O)(=O)c1ccccc1F (stereo not given)	G9a inh 8.9µM (no result: Sfp inh)
Cc1cccc2nc(CSc3nncn3-c3ccccc3)cn12	G9a inh 40µM
Cc1cccc(C)c1NC(=O)C1C2C=CC(C2)C1C(=O)NCc1ccccn1 (stereo not given)	G9a inh inconclusive, BAZ2B block 79µM
N#C/C(=C/c1ccco1)c1nc2ccccc2s1	G9a inh inconclusive
O=C(c1ccccc1)N1CCN(c2ccc(N3CCOCC3)nn2)CC1	none (no result: Sfp inh)
O=C(C1CCCN(Cc2cccnc2)C1)N1CCCCC1 (stereo not given)	JMJD2A Tudor inconclusive, HP1b binding inh inconclusive, G9a inh 4µM, BAZ2B block 22µM, Sfp inh 50µM
CCN(CC)CCN(C(=O)c1cccc(N2C(=O)CCC2=O)c1)c1nc2cc3c(cc2s1)OCO3	G9a inh 50µM (no result: BAZ2B block)
Cc1cccc(-n2c(SCc3cc(=O)n4ccsc4n3)nc3ccccc32)c1	JMJD2A Tudor inconclusive, G9a inh 5µM
Cc1ccc(S(=O)(=O)CC(=O)Nc2nc3ccccc3s2)cc1	none
O=C(Nc1ccc([N+](=O)[O-])cc1)c1ccccc1	none
COc1ccc(-c2c(C)n([O-])c(C)c(C)[n+]2=O)cc1	JMJD2A Tudor inconclusive, PLK1 PBD block 23.8µM
COc1ccc(CN2CCC(C(=O)NC(C)c3cccc4ccccc34)CC2)cc1 (stereo not given)	none (no result: JMJD2A Tudor, HP1b binding inh, G9a inh, BAZ2B block, Sfp inh)
CCN(Cc1ccccc1)C(c1cc2cc(C)cc(C)c2[nH]c1=O)c1nnnn1CCOC (stereo not given)	none (no result: BAZ2B block)
Cc1ccc(C)c(Cn2c(=O)n(CCCCC(=O)NCc3ccccc3Cl)c(=O)c3ccccc32)c1	none (no result: PLK1 PBD block, Sfp inh)
CC(=O)/C(=N\Nc1ccccc1)Sc1nnc(-c2ccccc2)n1-c1ccccc1	JMJD2A Tudor 32µM, G9a inh 10µM
Cc1cc(N/N=C/c2ccc(F)cc2)nc(NCc2ccccc2)n1	Sfp inh 16µM (no result: G9a inh)
O=C(O)CCN1C(=O)/C(=C\c2ccc(-c3nc4ccccc4s3)o2)SC1=S	JMJD2A Tudor 4µM, PLK1 PBD block 8.4µM, HP1b binding inh 18µM, G9a inh inconclusive, BAZ2B block inconclusive, Sfp inh 45µM
NC(=O)CSc1nnc(COc2ccccc2)n1C1CCCCC1	none
CCc1nnc(NC(=O)c2nc(S(=O)(=O)Cc3ccccc3)ncc2Cl)s1	JMJD2A Tudor 7.9µM, G9a inh 28µM, BAZ2B block inconclusive, Sfp inh inconclusive
O=C(NCc1cccc(Cl)c1)c1cccc(S(=O)(=O)N2CCCCC2)c1	none (no result: Sfp inh)
NS(=O)(=O)c1ccc(N=Nc2ccc(=O)[nH]c2O)cc1	JMJD2A Tudor 35µM, PLK1 PBD block 27µM, HP1b binding inh 50µM, BAZ2B block 45µM, Sfp inh inconclusive
Oc1c(C(c2ccccc2)N2CCc3ccccc3C2)sc2ncnn12 (stereo not given)	JMJD2A Tudor 32µM, PLK1 PBD block inconclusive, HP1b binding inh inconclusive, G9a inh 4µM, Sfp inh 79µM
CCCCn1c(NC(=O)c2ccccc2)nc2ccccc21	none
CCOC(=O)N1CCC(NC(=O)C2CCN(C(=O)c3cc4oc(C)cc4n3Cc3c(F)cccc3Cl)CC2)CC1	JMJD2A Tudor inconclusive, G9a inh 35.5µM, BAZ2B block inconclusive, Sfp inh 20µM
CSc1ccccc1OCc1cc(C(=O)N(C)Cc2ccc3nsnc3c2)no1	none (no result: G9a inh)
Cc1ccc2[nH]cc(C(c3ccccc3)c3ccc(C)s3)c2c1 (stereo not given)	JMJD2A Tudor inconclusive, G9a inh inconclusive (no result: PLK1 PBD block, Sfp inh)
Oc1ccccc1/C=N/n1c(-c2ccccc2)n[nH]c1=S	JMJD2A Tudor 25µM, G9a inh 1.6µM, BAZ2B block inconclusive, Sfp inh inconclusive
CC1CCN(Cc2c(C#N)c3ccccc3n2C)CC1	G9a inh 25µM
O=C(Cc1cccs1)NCCN1CCOCC1	none
C/C(=N\N=C(c1ccccc1)c1ccccc1)c1cccs1	BAZ2B block inconclusive
COc1ccc(C(=O)O)cc1S(=O)(=O)NCc1ccccn1	JMJD2A Tudor inconclusive, BAZ2B block 71µM
c1ccc(Nc2ccccc2)cc1	G9a inh inconclusive (no result: Sfp inh)
C/C(CC(=O)NC1CCCCC1)=N\NC(=O)c1ccccn1	JMJD2A Tudor inconclusive, Sfp inh 89µM (no result: G9a inh)
Cc1nc2ccccc2nc1N/N=C/c1ccc(O)cc1	BAZ2B block inconclusive (no result: G9a inh)
S=C(Nc1ccccc1)Nc1nc2ccccc2n1CCOc1ccccc1	JMJD2A Tudor 45µM, BAZ2B block 6.3µM
CCOC(=O)c1n[nH]n2c1nc(=S)c1ccccc12	JMJD2A Tudor 89µM, G9a inh 10µM, Sfp inh inconclusive
O=C(NCC1CCCO1)C(c1cccs1)N(Cc1cccs1)C(=O)c1ccc(-c2ccccc2)[nH]1 (stereo not given)	JMJD2A Tudor inconclusive, HP1b binding inh inconclusive, G9a inh inconclusive, BAZ2B block inconclusive
COc1ccc(NC(=O)c2cc(C3CC3)on2)c(OC)c1	G9a inh 45µM
COc1ccc(/C=C/C(=O)c2cc(F)ccc2OC(=O)c2ccccc2)cc1OC	none (no result: G9a inh, BAZ2B block, Sfp inh)
CCOC(=O)/C(=N\Nc1ccccc1Cl)N(C)C1CCCCC1	PLK1 PBD block inconclusive, G9a inh 10µM
O=C1[C@H]2[C@H]3[C@H](O)[C@H](O)C/C(=N/OC[C@@H](O)COCc4ccco4)[C@H]3CC[C@@H]2C(=O)N1Cc1ccccc1	none (no result: JMJD2A Tudor, PLK1 PBD block, HP1b binding inh, G9a inh, BAZ2B block)
Cc1ccc2cc(C3C(C#N)=C(N)Oc4c3ccc3cccnc43)c(=O)[nH]c2c1 (stereo not given)	JMJD2A Tudor inconclusive, PLK1 PBD block inconclusive, BAZ2B block inconclusive, Sfp inh 10µM
CCCn1c(C(=O)OC)cc2c1ccn2-c1ccc(F)cc1	JMJD2A Tudor inconclusive, G9a inh 70.8µM, BAZ2B block inconclusive, Sfp inh inconclusive
CN(CC(=O)Nc1ccc(Cl)cc1)C1CCCCC1	none
Cc1nnc2ccc(-c3cccc(NS(=O)(=O)c4ccccc4[N+](=O)[O-])c3)nn12	G9a inh 50µM (no result: Sfp inh)
COc1ccccc1N1CCN(Cc2ccc(O)c3ncccc23)CC1	JMJD2A Tudor 12.6µM, G9a inh inconclusive, BAZ2B block 4.47µM
Fc1ccc(C2=Nc3cccc4cccc(c34)N2)cc1	PLK1 PBD block inconclusive, G9a inh inconclusive
